# Measurements as given in PubChem BioAssay (EPA / NIEHS).
# Several values for one entry are separate records, joined by “and”; a condition that tells them apart may be missing. Equal entries are not always repeated. Results filed as inconclusive are left out. The source holds several records for some structures; these can differ, active in one and inactive in another. Activity calls are given as the source filed them. The calls were made as follows: active = hit-call score of the fitted dose curve at least 0.9, where 1 is the maximum; inconclusive = response in the unintended direction; inactive = score below 0.9.
# Biological target: Cellular tumor antigen p53 (Homo sapiens) (UniProt P04637)
# Assay: TOX21_p53_BLA_p2_ratio: Tox21 HCT-116 p53 Agonism Beta-lactamase Assay, Ratio, Phase 2 (AID 2283592)
# From the text: TOX21_p53_BLA_p2 is a cell-based, single-readout assay that uses HCT116, a human intestinal cell line, […] in a 1536-well plate.TOX21_p53_BLA_p2_ratio is an assay readout measuring reporter gene via receptor activity and designed using inducible reporter (beta lactamase induction) detected with GAL4 b-lactamase reporter gene. The signal is derived from the ratio of cleaved (ch2) to uncleaved (ch1) reporter gene substrate used as the measure of target activity.Data from the assay component TOX21_p53_BLA_p2_ratio was analyzed into 1 assay endpoint. This assay endpoint, TOX21_p53_BLA_p2_ratio, was analyzed in the positive analysis fitting direction relative to DMSO as the negative control and baseline of activity. Using a type of inducible reporter, gain-of-signal activity can be used to understand changes in the reporter gene as they relate to the gene TP53. Furthermore, this assay endpoint can be referred to as a primary readout, because this assay has produced multiple assay endpoints and this ratio serves a reporter gene function to understand target activity. To generalize the intended target to other relatable targets, this assay endpoint is annotated to the DNA binding intended target family, where the subfamily is tumor suppressor.
# Thawing Method: Place 14 mL of pre-warmed thaw medium into a 15 mL of conical tub. Remove the vial of cells to be thawed from liquid nitrogen and thaw rapidly by placing at 37C in a water bath with gentle agitation for 1-2 minutes. Decontaminate the vial by wiping with 70% ethanol before opening in a biological safety cabinet. Transfer the vial contents drop-wise into 14 mL of thaw medium in a sterile 15-mL conical tub. Centrifuge cells at 900 rpm for 4 minutes and resuspend in thaw medium. Transfer contents to the T75 tissue culture flask containing Thaw Medium and place flask in a humidified 37C/5% CO2 incubator. Switch to growth medium at first passage.Propagation Method: Aspirate medium, rinse once in DPBS, add 0.25% Trypsin/EDTA and swirl to coat the cell evenly. Add an equal volume of Growth Medium to inactivate Trypsin after 2-3 minutes incubation at 37C. Centrifuge cells at 900 rpm for 4 minutes and resuspend in growth medium. Cell should be passage or fed at least twice a week.Assay Protocol: Harvest cells from culture in growth medium and resuspend in assay medium. 2.2 Dispense 4000 cells/5 uL/well into 1536-well black/clear bottom plates using a Multidrop dispenser. After the cells were incubated at 37C for 5 hours, 23 nL of compounds dissolved in DMSO were transferred to the assay plate by a PinTool resulting in a 217-fold dilution. Incubate the plates for 16 hours at 37C, 5% CO2. Add 1 uL of 6X LiveBLAzer FRET B/G (CCF4-AM) Substrate Mixture to each well using a BioRAPTR dispenser and incubate the plates at room temperature for 2 hours. Measure fluorescence intensity at 460 and 530 nm emission and 405 nm excitation by an Envision detector. Data is expressed as the ratio of 460nm/530nm emissions. Add 4 uL of Cell-titer Glo to each well using BioRAPTR and incubate the plates at room temperature for 2 hours. Measure fluorescence intensity by a VewLux plate reader.
# Sequence of Cellular tumor antigen p53 (Homo sapiens) (P04637 whole entry, looked up): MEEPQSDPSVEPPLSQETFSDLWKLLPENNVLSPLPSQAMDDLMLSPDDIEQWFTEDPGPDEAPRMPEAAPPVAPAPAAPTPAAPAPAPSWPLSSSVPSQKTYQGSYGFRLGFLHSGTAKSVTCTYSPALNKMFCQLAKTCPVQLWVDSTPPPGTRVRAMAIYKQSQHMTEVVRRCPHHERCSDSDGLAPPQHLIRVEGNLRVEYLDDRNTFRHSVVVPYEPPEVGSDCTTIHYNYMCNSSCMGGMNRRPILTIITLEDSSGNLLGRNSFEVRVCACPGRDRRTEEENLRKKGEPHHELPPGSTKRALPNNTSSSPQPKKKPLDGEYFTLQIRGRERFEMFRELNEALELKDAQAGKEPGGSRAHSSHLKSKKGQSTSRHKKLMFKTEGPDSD
Compound,AC50,outcome
C=C1CC[C@H](O)C/C1=C/C=C1\CCC[C@]2(C)[C@@H]([C@H](C)/C=C/[C@H](C)C(C)C)CC[C@@H]12,76.4 µM (active) and 45.8 µM (active),inactive
COc1ccccc1N=Nc1c(S(=O)(=O)O)cc2cc(S(=O)(=O)O)cc(NC(C)=O)c2c1O,–,inactive
COC(=O)c1ccc(C)cc1C1=NC(C)(C(C)C)C(=O)N1 (stereo not given) (tested in a mixture with another compound),–,inactive
NC(=S)NNC(N)=S,–,inactive
N[C@@H](Cc1cc(I)c(Oc2cc(I)c(O)c(I)c2)c(I)c1)C(=O)O,43.6 µM (active),inactive
CCC(C)=O,–,inactive
COC(=O)c1cccnc1,–,inactive
C=C(CC(=O)O)C(=O)O,–,inactive
Oc1c(Cl)cc(Cl)c(Cl)c1Cc1c(O)c(Cl)cc(Cl)c1Cl,10.3 µM (active) and 583 nM (active) and 984 nM (active),–
O=C(CS)OCCOC(=O)CS,42.9 µM (active),–
CCOC(=O)C(C#N)=C(c1ccccc1)c1ccccc1,–,inactive
COc1cc([C@@H]2c3cc4c(cc3[C@@H](O[C@@H]3O[C@@H]5CO[C@@H](C)O[C@H]5[C@H](O)[C@H]3O)[C@H]3COC(=O)[C@H]23)OCO4)cc(OC)c1O,1.36 µM (active) and 3.57 µM (active),–
CCC(C)S (stereo not given),–,inactive
CC(C)OCCO,–,inactive
COC(=O)c1ccc(OC)cc1,–,inactive
C[N+](C)(C)CCCCCC[N+](C)(C)C,–,inactive
O=C1NC2NC(=O)NC2N1 (stereo not given),–,inactive
Nc1c(Cl)cc(Cl)cc1[N+](=O)[O-],–,inactive
O=CCc1ccccc1,–,inactive

Compound,AC50,outcome
FC(F)(F)COCC(F)(F)F,–,inactive
O=CN1CCOCC1,–,inactive
NC1CCCCC1N (stereo not given),–,inactive
Clc1ccc(C(c2ccccc2Cl)C(Cl)Cl)cc1 (stereo not given),83.3 µM (active) and 39.1 µM (active),–
C[C@H]1C[C@@H](O)CC(C)(C)C1,–,inactive
CCc1cc(Cc2cc(CC)cc(C(C)(C)C)c2O)c(O)c(C(C)(C)C)c1,14.9 µM (active),–
CSCCC=O,–,inactive
CCCCCC(C)=O,–,inactive
CC(C)CC(C)CC(O)CC(C)C (stereo not given),–,inactive
OCC(O)c1ccccc1 (stereo not given),–,inactive
C=CCCCCCCCCCC,–,inactive
CCN(CCN)c1cccc(C)c1,–,inactive
O=c1c(O)c(-c2ccc(O)cc2)oc2cc(O)cc(O)c12,–,inactive
O=c1[nH]c(=O)c2cn[nH]c2[nH]1,–,inactive
CCCC(C)C(O)CC (stereo not given),–,inactive
Cc1cc(C)nc(NS(=O)(=O)c2ccc(N)cc2)n1,–,inactive
C=C(C)CNCC,–,inactive
O=C(O)CNc1ccccc1,–,inactive
Cc1ccc(S(=O)(=O)Oc2ccc(N=Nc3ccc(-c4ccc(N=Nc5c(O)ccc6cc(S(=O)(=O)O)cc(S(=O)(=O)O)c56)c(C)c4)cc3C)cc2)cc1,–,inactive
